For 83 compounds, inhibition results are on record in PubChem BioAssay AID434973 (Sanford-Burnham Center for Chemical Genomics, 2010).

The inhibition is the drop in the measured response relative to a control, in per cent.

The whole screen tested about 330,000 compounds, of which about 4,900 (1.5%) were called active. Shown is part of a subset that was picked to be rich in actives. Values without a mark were called inactive.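 Rule for the calls: active = inhibition above about 50% at the single test dose (limit read from the data); inactive = the rest.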

In the assay the target is Sentrin-specific protease 7 (Homo sapiens) (UniProt Q9BQF6). The experiment in a line: blockers of human SENP7 peptidase activity – biochemical, luminescence, uHTS, primary screen (AID 434973).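 Note: plate controls were DMSO with enzyme for no effect and no enzyme buffer wells for full effect.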 Conditions: recombinant SENP7, Z-RLRGG-aminoluciferin luminescence, 40 min; at 5 µM; hits give high values.
With `COc1ccc(/C=C2\SC(=S)N(CC(=O)NNC(=O)c3ccncc3)C2=O)cc1`, the inhibition is 5.57%.
Consider `CCN1C[C@@H]2[C@@H]3C(=O)N(Cc4ccccc4)C(=O)[C@@H]3[C@](Cc3ccccc3)(C(=O)OC)N2C1=NC1CCCCC1`, for which the inhibition is 8.17%.
As for `COc1ccc2nc(NC(=O)[C@@H]3CCCN3C(=O)c3cccs3)sc2c1`, the inhibition was -10%.
The figure for `CCc1noc(C)c1C(=O)Nc1nc2ccc(OC)cc2s1` is 53.6% (active); for `CNc1[nH]ncc1[N+](=O)[O-]` it is 3.45%; for `O=c1[nH]c(CN2CCOCC2)nc2cc(Cl)ccc12` it is 10.2%.
With `Cc1ccccc1C(=O)Nc1ccc(N2CCCCCC2)cc1`, the inhibition was 60.8% (active).
For `CN(c1ccccc1)S(=O)(=O)c1ccc(Cl)c(C(=O)OCC(=O)N2CCOCC2)c1` the value was 3.02%.
Regarding `Cc1cccc(NC(=O)CSc2nc3c(c(=O)[nH]2)CCC3)c1C`, the inhibition is -1.39%.
Take `COC(=O)C1(C)NC(c2ccccc2OC)C2C(=O)N(c3ccccc3)C(=O)C21` (stereo not drawn): the inhibition is -1.56%.
For `CCCC1CC(C)(C(=O)Cn2[nH]c(=O)ccc2=O)OC1=O` (stereo not drawn), the inhibition is -0.683%.
In the case of `COc1cc(C(=O)NCC2(c3ccccc3)CCCC2)ccc1OC(C)C`, the inhibition is 11.3%.
For the compound `CC(C)(C)C1CCC(OC(=O)CCC(=O)Nc2ccccc2)CC1` (stereo not drawn), the inhibition is 3.21%.
Regarding `NC(=O)Cc1nc2scc(-c3ccc(Cl)cc3)c2c(=O)[nH]1`, the inhibition is -2.34%.
Turning to `Cn1c(=O)c2c(ncn2CC(=O)N/N=C/c2cn[nH]c2-c2ccc(F)cc2)n(C)c1=O`, the inhibition is 1.2%.
For the compound `Cc1cc(=O)n2[nH]c(-c3cccc(Cl)c3)cc2n1`, the inhibition was 1.33%.
Take `CCOCCCNC(=S)N1CCC(NC(=O)C2CCCCC2)CC1`: the inhibition is -2.06%.
Consider `CC(C)(C)NS(=O)(=O)c1ccc(NC(=O)C2CCCO2)cc1` (stereo not drawn), for which the inhibition was 3.51%.
Take `Cc1ccc(/C=N/NC(=O)c2cc3ccccc3cc2O)o1`: the inhibition was 19%.
The figure for `CCN(CC)S(=O)(=O)c1ccc(OC(C)C)c(N)c1` is 2.51%.
In the case of `CCC(C)C(NC(=O)C1CCC(=O)N1C(=O)OCc1ccccc1)C(=O)NC(C(=O)N1CCCC1C(N)=O)C(C)CC` (stereo not drawn), the inhibition is -7.38%.
For the compound `CC(=C/c1ccccc1)/C=N/NC(=O)c1cc(C)oc1C`, the inhibition is 73% (active).
Regarding `COc1ccccc1OCc1nc2ccccc2s1`, the inhibition is 97.3% (active).
The figure for `Cc1noc(C)c1C(=O)NC(C)c1ccc2c(c1)OCO2` (stereo not drawn) is 1.47%; for `CCc1cc(C(=O)Nc2nnc(C3CC3)s2)sc1C` it is -5.93%.
`O=S(=O)(NCCS(=O)(=O)N1CCN(c2ccccc2)CC1)c1ccc(F)cc1`: the inhibition is 9.28%.
Turning to `Cc1ccn2cc(C(=O)NC3CCN(Cc4ccccc4)CC3)nc2c1`, the inhibition was 5.68%.
`CCc1nnc(NC(=O)c2c(O)c3c([nH]c2=O)CCCC3)s1`: the inhibition was -5.71%.
As to `[O-][N+]12CCCCC1CCCC2CO` (stereo not drawn), the inhibition was 5.46%.
Consider `COc1ccc2c(CC(=O)OCC(=O)Nc3ccccc3[N+](=O)[O-])coc2c1`, for which the inhibition is -12%.
For `Cc1cc(=O)[nH]c(N/N=C/c2ccc3c(c2)OCCO3)n1`, the inhibition was 6.15%.
As for `CC(C(=O)Nc1ccc(S(=O)(=O)N2CCCC2)cc1)N(C)Cc1ccc(F)cc1` (stereo not drawn), the inhibition is 8.65%.
As for `O=C(CN1CCOC1=O)N1CCCC(Nc2ccc(F)c(F)c2)C1` (stereo not drawn), the inhibition is 1.33%.
On to `COC(=O)c1oc2ccc(Br)cc2c1NC(C)=O`, for which the inhibition is -6.53%.
With `CCCCN(CC)C(=O)c1ccccc1Oc1ccccc1`, the inhibition was 6.13%.
Consider `CC(=O)Nc1ccc(/C=N/NC(=O)c2cccs2)cc1`, for which the inhibition was 67.7% (active).
With `COc1ccc(C(=O)Nc2ccc3nc(N4CCCCC4)cc(C)c3c2)cc1OC`, the inhibition is -1.83%.
For `O=C(Nc1ccc(Cl)cc1)c1cc2nc(C3CC3)cc(C(F)(F)F)n2n1`, the inhibition was 2.83%.
As to `Cc1ccc2sc(NNC(=O)c3ccc4c(c3)OCCO4)nc2c1C`, the inhibition was 2.93%.
Consider `CCCc1cc(C(=O)Nc2ccc(C(=O)OC)cc2)cs1`, for which the inhibition is -0.862%.
For `COc1cc(SC)ccc1C(=O)Nc1cc(C)ccn1` the value was 60.6% (active); for `CCNC(=O)N1CCCC(C(=O)c2ccc(-c3ccccc3)cc2)C1` (stereo not drawn), 3.16%.
As for `CCn1c(NC(=O)c2nn(C)cc2Br)nc2ccccc21`, the inhibition was -3.05%.
With `COc1ccc(CC(=O)OC(C)C(=O)Nc2ccc(S(N)(=O)=O)cc2)cc1` (stereo not drawn), the inhibition was 0.778%.
Take `Nc1nc(C23CC4CC(CC(C4)C2)C3)cs1`: the inhibition is 3.32%.
The figure for `O=C(O)/C=C/C(=O)NNc1ccc([N+](=O)[O-])cc1` is 81.7% (active).
`Cc1ccnc(NC(=O)CNC(=O)c2ccccc2)c1`: the inhibition was -1.59%.
The figure for `CCC(=O)Nc1ccc2nn(-c3ccc(F)cc3)nc2c1` is 81.9% (active); for `COc1ccc(/C=N/NC(=O)c2cc(-c3cccc(C)c3)nc3ccccc23)cc1O` it is 7.7%.
As for `O=C1c2ccccc2NC(c2ccccn2)N1NS(=O)(=O)c1ccccc1` (stereo not drawn), the inhibition was 0.965%.
As for `O=C(CC(O)(C(F)(F)F)C(F)(F)F)Nc1ccc(Cl)c(Cl)c1`, the inhibition is 2.83%.
Regarding `O=C(CCc1nc2sc3c(c2c(=O)[nH]1)CCCC3)NCC(=O)Nc1ccccc1Br`, the inhibition is 2.2%.
The figure for `O=C(Nc1ccc(Cl)cn1)c1ccc2c(c1)OCCO2` is 82.6% (active); for `Cc1c(Cl)c([N+](=O)[O-])nn1CCCC(=O)NC(C)c1ccccc1` (stereo not drawn) it is -0.959%.
As for `COc1ccc(S(=O)(=O)n2nc(C)c(S(=O)(=O)N3CCOCC3)c2C)cc1`, the inhibition is -1.04%.
Take `CCC(=O)c1ccc(OCC(O)Cn2nc(C)c(C(C)=O)c2C)cc1` (stereo not drawn): the inhibition is 0.247%.
Turning to `O=[N+]([O-])c1ccc2nc(-c3ccccn3)[nH]c2c1`, the inhibition is 70.4% (active).
Turning to `C/C(=N\Nc1ncc(Cl)cc1Cl)c1cccs1`, the inhibition was 47.2%.
The figure for `CCCCCCSc1ccc(-c2nc3ccc(Cl)cn3c2NCc2ccccc2)cc1` is -2.53%; for `O=c1onc(-c2c(F)cccc2F)n1-c1ccccc1Cl` it is -2.38%.
For `CCOc1ccc(C(=O)Nc2cccc(-c3ccc4nncn4n3)c2)cc1`, the inhibition was -7.35%.
Consider `CCc1ccccc1OCC(=O)Nc1ccc(C)c(S(=O)(=O)N2CCCCCC2)c1`, for which the inhibition was 1.37%.
Take `O=C(O)/C=C/c1ccc2c(c1)OCCO2`: the inhibition was 2.14%.
For `CCN(C(=O)C1CCCN(c2nc(-c3ccc(OC)cc3)no2)C1)c1ccc(OC)cc1` (stereo not drawn) the value was -0.167%.
In the case of `CCOc1ccc(C(=O)Nc2cccc(SC)c2)cc1`, the inhibition is 88.7% (active).
As to `Cc1[nH]n(-c2ccc([N+](=O)[O-])cc2)c(=O)c1C=NCCN1CCN(C(=O)c2ccccc2F)CC1`, the inhibition was 82.4% (active).
For the compound `COc1cccc2sc(Nc3nc(C)c(C(C)=O)s3)nc12`, the inhibition was 69.1% (active).
With `CC(=O)Nc1ccc(C(=O)Nc2cccc(S(=O)(=O)NC3=NCCC3)c2)cc1`, the inhibition was -0.0847%.
For the compound `C/C(=N\NC(=O)c1ccccc1F)c1ccccn1`, the inhibition was 64.2% (active).
Take `Cc1ccc(-c2ccc(/C=C(\C#N)C(N)=S)o2)c([N+](=O)[O-])c1`: the inhibition is 2.25%.
For the compound `COc1ccc([N+](=O)[O-])cc1-c1nc2ccccc2nc1-c1ccccc1`, the inhibition was -0.763%.
On to `CCCCCCCCOC1OC(CO)C(O)C(O)C1NC(C)=O` (stereo not drawn), for which the inhibition was -1.17%.
As for `CC(C)(C)NC(=O)NCc1ccco1`, the inhibition is -4.67%.
For the compound `COc1ccc(N=C(C)c2sc3ccccc3c2O)cc1`, the inhibition was 83.7% (active).
Take `COc1ccc(C(=O)Nc2ccccc2C(=O)N/N=C/c2ccccc2OC)cc1`: the inhibition was 64.8% (active).
For `O=C(Nc1cccnc1Cl)c1cc(-c2ccccc2O)on1` the value was 52% (active).
As for `Clc1ccccc1SCc1nc2ccccc2[nH]1`, the inhibition is 35.5%.
As for `Cn1nc(-c2ccccc2)c(-c2nc(-c3ccc(Cl)cc3)no2)c1Cl`, the inhibition is 1.67%.
The figure for `COc1ccccc1-n1c(-c2cc(-c3ccco3)[nH]n2)n[nH]c1=S` is 2.77%; for `O=C(Nc1cccc(NC(=O)c2cccc(F)c2)c1)c1ccccc1` it is -10.7%.
Regarding `COc1ccc(C(=O)OCC(=O)c2cc(C)n(CC3CCCO3)c2C)cc1[N+](=O)[O-]` (stereo not drawn), the inhibition was -9.42%.
Consider `CCC(=O)Nc1ccc(C(=O)NNC(=O)c2ccc(Cl)cc2)cc1`, for which the inhibition was -16.2%.
Turning to `C/C(CC(=O)Nc1ccc(N(C)C)cc1)=N\NC(=O)c1ccccc1F`, the inhibition was -1.56%.
